Assay results published in PubChem BioAssay (Tox21).
Results filed as inconclusive are left out. The source made the active and inactive calls. Unless noted, the call rests on the fitted dose curve; in most records, active means well fitted curve in the direction sought with a large enough effect in the repeat runs; inconclusive means weak or mixed curves; inactive means no such curve, though single readings can be large; an effect the other way counts as inactive or inconclusive.

Assays:
[1] = qHTS assay to identify small molecule agonists of the androgen receptor (AR) signaling pathway in the presence of an antagonist - cell viability counter screen (AID 1259379);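 further: MDA-kb2 human breast cancer cells carrying an MMTV luciferase reporter; series mostly up to about 92 µM; nearly all actives have a fitted effect of over 25% in size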
Procedure, shortened: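 Each compound was tested at 15 concentrations on MDA-kb2 cells in the presence of 3.0uM nilutamide. Viability was measured by CellTiter-Fluor fluorescence after a 16 hr incubation at 37C in a CO2-free atmosphere.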

[2] = qHTS assay to identify small molecule agonists of the estrogen receptor beta (ER-beta) signaling pathway - cell viability counter screen (AID 1259380); further: nearly all actives have a fitted effect of over 30% in size
Procedure, shortened: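 Compounds dissolved in DMSO were pin-transferred onto ER-beta-UAS-bla HEK293T cells that had settled 6 hr, and exposure ran 16 hr at 37C. Following the reporter read, CellTiter-Glo luminescence after 30 min at room temperature indicated cytotoxicity.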

[3] = biological target: Androgen receptor (Homo sapiens) (UniProt P10275); assay: qHTS assay to identify small molecule agonists of the androgen receptor (AR) signaling pathway in the presence of an antagonist (AID 1259381; calls by dose curve; further: nearly all actives have a fitted effect of over 15% in size)
Sequence of Androgen receptor (Homo sapiens) (P10275 whole entry, looked up): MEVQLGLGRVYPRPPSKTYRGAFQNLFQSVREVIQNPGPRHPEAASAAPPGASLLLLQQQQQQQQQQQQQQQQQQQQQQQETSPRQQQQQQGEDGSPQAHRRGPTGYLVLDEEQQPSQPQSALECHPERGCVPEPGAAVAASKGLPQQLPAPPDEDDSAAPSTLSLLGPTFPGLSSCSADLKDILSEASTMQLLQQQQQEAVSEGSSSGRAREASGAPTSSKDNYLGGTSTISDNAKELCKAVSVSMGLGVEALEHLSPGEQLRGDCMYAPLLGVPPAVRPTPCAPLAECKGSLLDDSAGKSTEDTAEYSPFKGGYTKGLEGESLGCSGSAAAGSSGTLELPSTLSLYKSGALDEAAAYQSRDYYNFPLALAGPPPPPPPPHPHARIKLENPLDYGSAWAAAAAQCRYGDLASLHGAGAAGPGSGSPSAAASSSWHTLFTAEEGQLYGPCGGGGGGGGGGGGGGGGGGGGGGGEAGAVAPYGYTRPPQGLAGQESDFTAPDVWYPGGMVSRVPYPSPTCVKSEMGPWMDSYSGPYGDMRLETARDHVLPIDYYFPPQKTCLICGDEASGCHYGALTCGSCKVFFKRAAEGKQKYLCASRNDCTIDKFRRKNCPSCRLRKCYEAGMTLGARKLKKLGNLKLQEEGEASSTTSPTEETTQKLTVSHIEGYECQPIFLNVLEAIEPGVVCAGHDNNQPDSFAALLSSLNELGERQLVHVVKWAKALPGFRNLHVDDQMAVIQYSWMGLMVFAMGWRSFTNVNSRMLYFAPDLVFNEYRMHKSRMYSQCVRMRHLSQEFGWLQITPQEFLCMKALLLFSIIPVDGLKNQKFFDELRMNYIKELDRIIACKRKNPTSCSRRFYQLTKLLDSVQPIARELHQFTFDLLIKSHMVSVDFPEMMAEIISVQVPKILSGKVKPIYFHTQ
Procedure, shortened: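 Plated MDA-kb2 cells (3,000/well) were pre-incubated 5hr, given nilutamide (3.0uM final) or buffer, then dosed with compounds in DMSO at 15 concentrations. Luciferase activity was quantified by luminescence after 16hr at 37C.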

[4] = qHTS assay to identify small molecule antagonists of the estrogen receptor beta (ER-beta) signaling pathway - cell viability counter screen (AID 1259382);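 further: HEK293T cells carrying ER-beta-UAS-bla reporter stimulated with estradiol; series mostly up to about 92 µM; nearly all actives have a fitted effect of over 55% in size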
Procedure, shortened: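 CellTiter-Glo ATP luminescence measured after the LiveBLAzer read in the same wells; ER-beta-UAS-bla HEK293T cells, 16 hr compound treatment with 1nM 17-beta-estradiol agonist at 37C, 5% CO2.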

[5] = biological target: Estrogen receptor (Homo sapiens) (UniProt P03372); assay: qHTS assay to identify small molecule agonists of the estrogen receptor alpha (ER-alpha) signaling pathway in the presence of an antagonist (AID 1259383; calls by dose curve; further: top concentration of the series differs between compounds; nearly all actives have a fitted effect of over 15% in size)
Sequence of Estrogen receptor (Homo sapiens) (P03372 whole entry, looked up): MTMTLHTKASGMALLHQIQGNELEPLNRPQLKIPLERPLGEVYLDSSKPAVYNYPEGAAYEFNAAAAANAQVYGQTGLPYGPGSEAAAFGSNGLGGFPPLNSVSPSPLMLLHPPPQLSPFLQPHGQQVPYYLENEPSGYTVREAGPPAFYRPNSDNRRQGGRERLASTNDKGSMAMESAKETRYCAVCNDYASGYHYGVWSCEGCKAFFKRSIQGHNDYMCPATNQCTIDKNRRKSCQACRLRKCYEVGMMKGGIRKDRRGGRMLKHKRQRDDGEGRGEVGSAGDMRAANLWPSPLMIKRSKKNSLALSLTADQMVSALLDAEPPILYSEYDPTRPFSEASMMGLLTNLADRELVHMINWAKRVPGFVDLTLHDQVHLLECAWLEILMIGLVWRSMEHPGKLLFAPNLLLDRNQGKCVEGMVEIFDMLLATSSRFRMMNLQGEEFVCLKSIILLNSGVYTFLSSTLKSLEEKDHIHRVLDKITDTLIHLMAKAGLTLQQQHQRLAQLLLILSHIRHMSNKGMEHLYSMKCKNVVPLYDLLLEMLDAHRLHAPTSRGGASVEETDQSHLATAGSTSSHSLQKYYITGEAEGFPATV
Procedure, shortened: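 Luminescent ERE-luciferase reporter, VM7Luc4E2 cells (endogenous ER-alpha); 10.0nM ICI-182,780 final; 15-point compound titration; 22hr at 37C; ONE-Glo, 30min RT.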

[6] = qHTS assay to identify small molecule agonists or antagonists of the thyroid stimulating hormone receptor (TSHR) signaling pathway - wild type cell line counter screen (AID 1259384; calls by dose curve)
Procedure, shortened: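 Wild-type Hek293 cells, 800/well, 18 h at 37C, then compound with Ro20-1724 for 30 min RT. cAMP by HTRF (cAMP-d2/anti-cAMP cryptate), 1 h RT, fluorescence read. 15 concentrations, triplicates.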

[7] = biological target: Thyrotropin receptor (Homo sapiens) (UniProt P16473); assay: qHTS assay to identify small molecule antagonists of the thyroid stimulating hormone receptor (TSHR) signaling pathway (AID 1259385; calls by dose curve; further: nearly all actives have a fitted effect of over 20% in size)
Sequence of Thyrotropin receptor (Homo sapiens) (P16473 whole entry, looked up): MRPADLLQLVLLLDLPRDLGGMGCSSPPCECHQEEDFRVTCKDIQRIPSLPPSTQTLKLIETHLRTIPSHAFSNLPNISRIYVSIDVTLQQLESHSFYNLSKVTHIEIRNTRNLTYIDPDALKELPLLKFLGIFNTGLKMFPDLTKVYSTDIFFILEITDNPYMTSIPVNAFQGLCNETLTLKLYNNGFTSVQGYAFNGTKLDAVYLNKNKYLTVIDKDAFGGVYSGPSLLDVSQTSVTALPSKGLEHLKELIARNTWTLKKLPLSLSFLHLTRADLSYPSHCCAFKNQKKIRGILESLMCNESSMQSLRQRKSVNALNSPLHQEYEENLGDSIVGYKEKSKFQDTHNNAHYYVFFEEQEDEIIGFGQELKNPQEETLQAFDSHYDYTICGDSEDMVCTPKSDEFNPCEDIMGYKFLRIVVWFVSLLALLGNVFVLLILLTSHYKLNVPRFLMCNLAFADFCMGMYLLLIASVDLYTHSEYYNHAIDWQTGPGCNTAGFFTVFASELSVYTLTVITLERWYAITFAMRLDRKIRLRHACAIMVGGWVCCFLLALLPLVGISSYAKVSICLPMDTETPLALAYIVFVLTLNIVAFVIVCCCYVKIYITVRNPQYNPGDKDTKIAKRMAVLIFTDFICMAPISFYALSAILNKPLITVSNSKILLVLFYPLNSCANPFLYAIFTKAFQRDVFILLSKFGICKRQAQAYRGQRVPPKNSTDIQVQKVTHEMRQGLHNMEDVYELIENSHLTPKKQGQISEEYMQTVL
Procedure, shortened: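 TSHR-HEK293 cells (800/well) plated 18 h, then compounds with Ro20-1724 and TSH at 1.5 ng/mL final, 30 min at room temperature. cAMP quantified by HTRF (cAMP-d2/anti-cAMP-cryptate, 1 h); 15 concentrations in triplicate.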

[8] = qHTS assay to identify small molecule agonists of the estrogen receptor alpha (ER-alpha) signaling pathway in the presence of an antagonist - cell viability counter screen (AID 1259386);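 further: series mostly up to about 92 µM; cells exposed to compounds for 22 h at 37 °C before the viability read; nearly all actives have a fitted effect of over 30% in size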
Procedure, shortened: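 Using estrogen-depleted VM7Luc4E2 cells, the 15-concentration compound series was applied together with 10.0nM ICI-182,780 and incubated 22hr at 37C/5% CO2. Cell viability was then scored by CellTiter-Fluor.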

[9] = biological target: Progesterone receptor (Homo sapiens) (UniProt P06401); assay: qHTS assay to identify small molecule agonists of the progesterone receptor (PR) signaling pathway (AID 1346784; calls by dose curve; further: nearly all actives have a fitted effect of over 30% in size)
Sequence of Progesterone receptor (Homo sapiens) (P06401 whole entry, looked up): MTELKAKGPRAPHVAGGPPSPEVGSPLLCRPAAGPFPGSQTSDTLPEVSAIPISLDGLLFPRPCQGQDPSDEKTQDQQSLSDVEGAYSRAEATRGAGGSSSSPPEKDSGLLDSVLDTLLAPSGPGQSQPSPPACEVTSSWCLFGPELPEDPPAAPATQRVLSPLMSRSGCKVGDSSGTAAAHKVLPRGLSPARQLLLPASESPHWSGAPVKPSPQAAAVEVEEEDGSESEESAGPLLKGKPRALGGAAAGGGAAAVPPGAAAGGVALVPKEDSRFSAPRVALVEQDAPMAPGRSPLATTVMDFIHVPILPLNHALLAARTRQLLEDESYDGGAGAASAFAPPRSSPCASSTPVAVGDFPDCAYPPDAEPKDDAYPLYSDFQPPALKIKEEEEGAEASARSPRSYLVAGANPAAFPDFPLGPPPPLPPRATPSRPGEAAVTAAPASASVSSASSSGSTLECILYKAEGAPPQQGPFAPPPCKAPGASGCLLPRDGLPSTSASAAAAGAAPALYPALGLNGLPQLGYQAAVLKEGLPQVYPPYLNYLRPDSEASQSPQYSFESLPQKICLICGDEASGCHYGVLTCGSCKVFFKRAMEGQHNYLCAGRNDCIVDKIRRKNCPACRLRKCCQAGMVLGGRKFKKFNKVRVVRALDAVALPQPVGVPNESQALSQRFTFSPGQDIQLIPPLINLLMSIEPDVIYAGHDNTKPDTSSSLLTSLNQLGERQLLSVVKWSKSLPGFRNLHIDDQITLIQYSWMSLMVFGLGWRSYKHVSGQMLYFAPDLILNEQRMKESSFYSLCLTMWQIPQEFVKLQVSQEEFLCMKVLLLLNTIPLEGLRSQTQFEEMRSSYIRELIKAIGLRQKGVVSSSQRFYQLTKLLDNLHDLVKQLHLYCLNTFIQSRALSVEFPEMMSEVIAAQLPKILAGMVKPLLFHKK
Procedure, shortened: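 Compounds were tested for PR agonism in HEK 293T cells bearing a beta-lactamase gene under UAS control. Treatment lasted 16 hr at 37C; signal came from fluorescence of a FRET substrate.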

[10] = qHTS assay to identify small molecule antagonists of the progesterone receptor (PR) signaling pathway - cell viability counter screen (AID 1346798); further: series mostly up to about 92 µM; nearly all actives have a fitted effect of over 50% in size
Procedure, shortened: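 Following a 4 hr attachment, PR-UAS-bla HEK293T cells in charcoal-stripped FBS medium were exposed to compounds with R5020 for 16 hr; CellTiter-Glo was added and luminescence read after 30 min at room temperature.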

[11] = qHTS assay to identify small molecule agonists of the progesterone receptor (PR) signaling pathway - cell viability counter screen (AID 1346799; calls by dose curve; further: nearly all actives have a fitted effect of over 45% in size)
Procedure, shortened: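 Here, 3,000 PR-UAS-bla HEK293T cells per well were treated with compounds for 16 hr after a 6 hr preincubation at 37C and 5% CO2; cell viability is the CellTiter-Glo luminescence signal.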

[12] = qHTS assay to identify small molecule agonists of the TGF-beta/Smad signaling pathway - cell viability counter screen (AID 1346829); further: top concentration of the series differs between compounds; nearly all actives have a fitted effect of over 45% in size
Procedure, shortened: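 Same-well cytotoxicity: CellTiter-Glo added after the 2 hr room-temperature beta-lactamase substrate step, luminescence measured 30 min later; cells had 5 hr of compound at 37 C.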

[13] = qHTS assay to identify small molecule agonists of the TGF-beta/Smad signaling pathway (AID 1346859; active means well fitted activation curve with a large enough effect in the signal ratio in the repeat runs, not every such curve was filed as active; the % refers to the signal ratio; further: series mostly up to about 77 µM)
Procedure, shortened: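 Each well held 4,000 SBE-bla HEK 293T cells incubated overnight before compound addition; 5 hr later the cleavable FRET substrate went on for 2 hr at room temperature, and fluorescence was read at two emissions.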

[14] = biological target: Thyrotropin-releasing hormone receptor (Homo sapiens) (UniProt P34981); assay: qHTS assay to identify small molecule antagonists of the thyrotropin-releasing hormone receptor (TRHR) signaling pathway (AID 1346877; active means well fitted inhibition curve with a large enough effect in the repeat runs, not every such curve was filed as active; further: series mostly up to about 51 µM)
Sequence of Thyrotropin-releasing hormone receptor (Homo sapiens) (P34981 whole entry, looked up): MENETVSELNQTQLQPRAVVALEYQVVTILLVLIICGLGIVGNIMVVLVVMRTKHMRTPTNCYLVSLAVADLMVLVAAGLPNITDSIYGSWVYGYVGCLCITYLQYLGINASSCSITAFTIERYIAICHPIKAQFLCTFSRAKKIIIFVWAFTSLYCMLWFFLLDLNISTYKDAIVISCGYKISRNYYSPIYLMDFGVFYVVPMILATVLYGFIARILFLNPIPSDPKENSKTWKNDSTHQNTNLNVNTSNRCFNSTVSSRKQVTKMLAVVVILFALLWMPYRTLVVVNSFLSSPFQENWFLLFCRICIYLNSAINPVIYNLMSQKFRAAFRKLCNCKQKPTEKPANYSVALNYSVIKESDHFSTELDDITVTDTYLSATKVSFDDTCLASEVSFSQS
Procedure, shortened: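 Calcium signal in dye-loaded TRHR/HEK293 cells; compounds added 5 min before TRH (1 nM final); fluorescence monitored 3 min at 1 s steps.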

[15] = biological target: Thyrotropin-releasing hormone receptor (Homo sapiens) (UniProt P34981); assay: qHTS assay to identify small molecule agonists of the thyrotropin-releasing hormone receptor (TRHR) signaling pathway (AID 1346891; calls by dose curve; further: series mostly up to about 58 µM)
Procedure, shortened: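 Screening of agonists relied on calcium signalling in HEK293 cells expressing human TRHR: dye loading 2 h at 37 °C preceded compound addition and a 3-min fluorescence time course.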

[16] = Human pregnane X receptor (PXR) small molecule agonists, qHTS cell viability counter screen (AID 1346977); further: nearly all actives have a fitted effect of over 50% in size
Procedure, shortened: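 Tox21 qHTS format; PXR-Luc HepG2, 2,000/well, charcoal-stripped FBS 5%. Cpd exposure 24hr. Read: CellTiter-Fluor fluorescence, multiplexed with luciferase.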

[17] = Caspase-3/7 induction in HepG2 cells by small molecules, qHTS assay (AID 1346978); further: nearly all actives have a fitted effect of over 15% in size
Procedure, shortened: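 Wild-type HepG2 cells, 2,000/well, settled 5 hr at 37 C and 5% CO2, then compound-treated for 17 hr; caspase-3/7 activity read by luminescent Caspase-Glo 3/7 after 30 min at room temperature.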

[18] = Caspase-3/7 induction in CHO-K1 cells by small molecules, qHTS cell viability counter screen (AID 1346979); further: nearly all actives have a fitted effect of over 35% in size
Procedure, shortened: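 CellTiter-Fluor viability check, qHTS format: wild-type CHO-K1, 16hr compound treatment, 1hr reagent incubation, fluorescence read.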

[19] = qHTS assay to identify small molecule antagonists of the TGF-beta/Smad signaling pathway - cell viability counter screen (AID 1346824); further: nearly all actives have a fitted effect of over 50% in size
Procedure, shortened: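 SBE-bla HEK 293T cells, incubated overnight, then compound plus 0.25 ng/mL TGF-beta1 (stock added) for 5 hr at 37 C. Viability was read in the same wells by CellTiter-Glo luminescence after 30 min at room temperature.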

[20] = biological target: Progesterone receptor (Homo sapiens) (UniProt P06401); assay: qHTS assay to identify small molecule antagonists of the progesterone receptor (PR) signaling pathway (AID 1346795; active means well fitted inhibition curve with a large enough effect in the signal ratio in the repeat runs, not every such curve was filed as active; the % refers to the signal ratio)
Procedure, shortened: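 In HEK293T cells bearing the PR-UAS-bla reporter, compound effects on promegestone-driven (1 nM) beta-lactamase expression are assessed after 16 hr using a fluorescent FRET substrate incubated 2 hr at room temperature.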

Measured: Potency

CCOC=C(C(=O)OCC)C(=O)OCC
not listed: [19] | [20]
inactive: all other assays above

C/C=C/C(=O)OCC(C)C
not listed: [6] | [15] | [18] | [20]
inactive: all other assays above

Cc1cccc2c1ccc1ccccc12
not listed: [6] | [7] | [13] | [15] | [20]
inactive: all other assays above

Cc1ccc2sc3cccc(C)c3c2c1
not listed: [15] | [20]
inactive: all other assays above

CN1CCN(C)CC1
not listed: [11] | [14] | [15]
inactive: all other assays above

CCC(O)CO (stereo unspecified)
not listed: [19]
inactive: all other assays above

C/C=C/C(=O)C1=C(C)C=CCC1(C)C
not listed: [6] | [15]
inactive: all other assays above

C=CC(C)(C)O
not listed: [6] | [7] | [14] | [15] | [20]
inactive: all other assays above
